Molecules are shown by their SMILES. Activity calls are given as the source filed them.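 Rule for the calls: active = inhibition at or above 50% relative to wild type and mutant plate controls; inactive = inhibition below 50%.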

As a reminder, the inhibition is the drop in the measured response relative to a control, in per cent.

The experiment can be described thus: loss of swimming-algae plug formation – whole organism, Chlamydomonas reinhardtii, WT vs cilia-less mutant, absorbance, 96-well, primary screen (AID 463189).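 Note: 0% = wild type cc124 cells in DMSO and 100% = ciliumless bld1 mutant cells.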 The note with it: Chlamydomonas reinhardtii gravitaxis, OD600 absorbance, 2 days; at 10 µM; hits give high values.
For `O=S(=O)(O)C1CCNCC1`, the inhibition was 1.98% (inactive).

In the case of `CN(C)c1nc(N)c(C(=O)N=C(N)N)nc1Cl`, the inhibition is 1.32% (inactive). The result for `CCCn1cnc2c1c(=O)n(CCCCC(C)=O)c(=O)n2C` reads 3.15% (inactive). The result for `COc1cc2c(cc1O)CC[C@@H]1[C@@H]2CC[C@]2(C)[C@@H](O)CC[C@@H]12` reads -5.37% (inactive).

Regarding `Cc1ccc2c(c1)C(N1CCN(C)CC1)=Nc1cccnc1N2`, the inhibition is 7.3% (inactive). For the molecule `Oc1ccc(O)cc1`, the inhibition was 0.661% (inactive). In the case of `COc1ccccc1N1CCN(CCCNc2c(C)c(=O)n(C)c(=O)n2C)CC1`, the inhibition is 5.61% (inactive). The value for `Nc1ccn([C@@H]2O[C@H](CO)[C@@H](O)[C@@H]2O)c(=O)n1` was 0.194% (inactive); that for `O=C1Nc2ccc(I)cc2/C1=C/c1cc(Br)c(O)c(Br)c1` was -6.77% (inactive). The result for `CNC(=O)[C@H]1O[C@@H](n2cnc3c(NCc4ccc(I)cc4)nc(Cl)nc32)[C@H](O)[C@@H]1O` reads 0.705% (inactive). The result for `Cc1nc(N=Nc2ccc(C(=O)O)cc2)c(COP(=O)(O)O)c(C=O)c1O` reads 8.14% (inactive); that for `CC1COc2c(N3CCN(C)CC3)c(F)cc3c(=O)c(C(=O)O)cn1c23` (stereo not given), 6.49% (inactive); that for `N[C@@H](CS(=O)O)C(=O)O`, 7.29% (inactive).

As to `CN[C@H](CC(C)C)C(=O)N[C@H]1C(=O)N[C@@H](CC(N)=O)C(=O)N[C@H]2C(=O)N[C@H]3C(=O)N[C@H](C(=O)N[C@H](C(=O)O)c4cc(O)cc(O)c4-c4cc3ccc4O)[C@H](O)c3ccc(c(Cl)c3)Oc3cc2cc(c3O[C@@H]2O[C@H](CO)[C@@H](O)[C@H](O)[C@H]2O[C@H]2C[C@](C)(N)[C@H](O)[C@H](C)O2)Oc2ccc(cc2Cl)[C@H]1O`, the inhibition is 15.1% (inactive). The value for `CCC1(O)CC2CN(CCc3c([nH]c4ccccc34)[C@@](C(=O)OC)(c3cc4c(cc3OC)N(C=O)C3[C@]45CCN4CC=C[C@@](CC)([C@@H](OC(C)=O)[C@]3(O)C(=O)OC)[C@H]45)C2)C1` (stereo not given in full) was 1.07% (inactive). The result for `NS(=O)(=O)c1cc2c(cc1Cl)NC(C1CC3C=CC1C3)NS2(=O)=O` (stereo not given) reads -0.288% (inactive). The result for `NCCNS(=O)(=O)c1cccc2cnccc12` reads -4.46% (inactive); that for `O=C(O)CN(CCN(CC(=O)O)CC(=O)O)CCN(CC(=O)O)CC(=O)O`, 6.57% (inactive); that for `CCc1cccc(N(C)C(N)=Nc2cccc3ccccc23)c1`, -1.11% (inactive).

On to `NC(N)=NC(=O)c1nc(Cl)c(N2CCCCCC2)nc1N`, for which the inhibition is -1.07% (inactive). In the case of `OCC1O[C@H](O)C(Cl)C(O)C1O` (stereo not given in full), the inhibition is 4.68% (inactive). The result for `CCN1/C(=C/C(C)=O)Sc2ccc(OC)cc21` reads 9.38% (inactive). In the case of `C=CCc1ccccc1OCC(O)CN[C@]1(C)CCC[C@H](C(C)(C)NC(=O)CBr)C1` (stereo not given in full), the inhibition was 16.4% (inactive). As to `COc1ccc(CCNC[C@@H](O)c2ccc(O)cc2)cc1OC`, the inhibition was -0.226% (inactive). As to `CCN(CC)CCOC(=O)c1cc(Cl)c(N)cc1OC`, the inhibition was 2.34% (inactive). Regarding `CCCCOC(=O)NS(=O)(=O)c1sc(CC(C)C)cc1-c1ccc(Cn2c(CC)nc3c(C)cc(C)nc32)cc1`, the inhibition was 10.7% (inactive).

For `O=C(O)c1cc(=O)c2c(Cl)cc(Cl)cc2[nH]1`, the inhibition is 2.38% (inactive). The result for `c1ccc([C@H]2CN3CCSC3=N2)cc1` reads -1.39% (inactive). The result for `CCCC[C@@]1(C2CCCC2)Cc2cc(OCC(=O)O)c(Cl)c(Cl)c2C1=O` reads 4.57% (inactive); that for `CC[N+](CC)(CC)CC(=O)Nc1c(C)cccc1C`, 6.77% (inactive).

In the case of `NC(N)=NCCC[C@H](N)C(=O)O`, the inhibition was -8.92% (inactive). For the molecule `CCCn1c(=O)c2[nH]c(-c3ccc(OCC(=O)Nc4ccc(C#N)cc4)cc3)nc2n(CCC)c1=O`, the inhibition was 4.77% (inactive). The result for `Cc1cc(C)c(/C=C2\C(=O)Nc3ccccc32)[nH]1` reads 25.9% (inactive); that for `COC1(C2=NCCN2)COc2ccccc2O1` (stereo not given), 7.5% (inactive); that for `O=c1cc(N2CCOCC2)oc2c(-c3ccccc3)cccc12`, 15.7% (inactive). The value for `Nc1nc(SCc2ccc([N+](=O)[O-])cc2)c2ncn([C@@H]3O[C@H](CO)[C@H](O)C3O)c2n1` (stereo not given in full) was -2.89% (inactive). The value for `O=C1NCN(c2ccccc2)C12CCN(CCCC(c1ccc(F)cc1)c1ccc(F)cc1)CC2` was -2.36% (inactive); that for `Cc1ccccc1CNc1ncnc2c1ncn2C1OC(CO)C(O)C1O` (stereo not given) was -2.9% (inactive).

Consider `O=C(CCCN1CCC(O)(c2cccc(C(F)(F)F)c2)CC1)c1ccc(F)cc1`, for which the inhibition is 40.6% (inactive). The value for `COc1c2c(nc3ccccc13)OC(C(C)(O)CO)C2` (stereo not given) was 6.88% (inactive).

Source of the values: PubChem BioAssay.
